Source: PubChem (Sanford-Burnham Center for Chemical Genomics)
Peg3 promoter – inhibitors of Peg3 promoter. HeLa PEG-Prom luciferase reporter, luminescence, overnight. inhibition, % at 20 µM. hit rate 1.7% among 360,000;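 active = inhibition of at least 50% at 20 µM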
HIF-2a block – inhibitors of HIF-2a. inhibition, % at 18.8 µM. hit rate 0.72% among 360,000. 786-0 RCC cells HIF-2a reporter, luciferase luminescence, overnight. AID 624352;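 active = inhibition of the luminescence signal of 40% or more relative to plate controls, in a single-dose primary screen at 18.75 µM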
TWEAK Fn14 block – blocks TWEAK-Fn14 interaction in a reporter cell assay. hit rate 2% among 360,000. TWEAK-stimulated Fn14 reporter cells, luciferase luminescence, 8 h. inhibition, % at 10 µM; in the data active = inhibition above about 50%
CF NFkB block – cystic fibrosis NF-kB activation inhibition. inhibition, % at 5 µM. AID 588850. KKLEB NF-kB-GFP reporter, PAF-induced, GFP fluorescence overnight. hit rate 0.86% among 360,000;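 active = at least 50% inhibition at 5 µM, scaled per plate between neutral and stimulator controls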;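 note: PAF is a Pseudomonas aeruginosa culture filtrate used as stimulus; plate controls were PAF-stimulated DMSO wells for no effect and unstimulated DMSO wells for full effect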
TROY signal inh – TROY signaling inhibition | hit rate 0.98% among 360,000 | Q293 LMP1-TROYcd NF-kB luciferase reporter, 4 h | inhibition, % at 10 µM;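 active = compounds whose plate-normalised and pattern-corrected inhibition of the luciferase reporter signal at the single screening dose is 50% or more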
KKLEB cytotox – reduces viability of KKLEB cystic fibrosis airway cells. AID 602141. activity change (cytotoxicity), % at 5 µM. KKLEB CF airway cells viability, ATPlite luminescence, overnight; stronger effect = lower value; cells stimulated with P. aeruginosa culture filtrate. hit rate 0.36% among 360,000;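 active = corrected activity change at or below -50% at 5 µM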
An asterisk follows results filed as active; · = not tested or not shown. An excerpt weighted towards active compounds, which were near 4% of everything screened.

SMILES	Peg3 promoter	HIF-2a block	TWEAK Fn14 block	CF NFkB block	TROY signal inh	KKLEB cytotox
Clc1cccc(Cc2c(-c3cccc(Cl)c3)nc3c4ccccc4ccn23)c1	·	-34	5	·	-69	·
COc1ccc(/C=N/Nc2ncc(-c3ccccc3)cn2)c(OC)c1	21	27	-8	6	-16	4
CCC(=O)Nc1ccc(NC(=O)c2ccccn2)cn1	-68	-62	47	4	2	-18
CN(C)/C(=N\S(=O)(=O)c1ccc(F)cc1)c1ccccc1	-2	9	24	5	-2	-10
O=C(Nc1cccc(S(=O)(=O)N2CCCCCC2)c1)c1ccc(Cl)nc1	38	9	42	-1	28	2
Cc1c(C(=O)NCc2ccc3c(c2)OCO3)oc2ccc(S(=O)(=O)N3CCCCC3)cc12	40	13	59*	6	16	-24
C=CCn1c(SCC(=O)c2c(N)n(CCC)c(=O)n(C)c2=O)nnc1-c1ccncc1	14	25	3	-13	15	10
O=C(Nc1ccccc1)C1=C[C@@H](c2csc3ccccc23)C[C@@H](OCc2ccc(CO)cc2)O1	17	9	-16	1	76*	-2
COc1ccc(OC)c(S(=O)(=O)Nc2ccc(-c3ccc4nncn4n3)cc2)c1	26	28	4	30	3	-5
COc1ccc(-c2cc(C3CCN(c4ccc(C(C)=O)cc4[N+](=O)[O-])CC3)[nH]n2)cc1	25	5	71*	8	74*	10
Cc1cc(-c2ccc(N3CCOCC3)cc2)nc2ccccc12	-149	-210	-29	-15	-41	-28
O=C(COc1coc(CN2CCc3ccccc32)cc1=O)Nc1cccc(F)c1	14	6	-2	64*	3	-56*
O=[N+]([O-])c1ccc(NC(=S)N2CCN(c3ccccc3)CC2)cc1	9	-6	56*	16	8	-4
N=c1c(S(=O)(=O)c2ccc(Cl)cc2)cc2c(=O)n3ccccc3nc2n1Cc1ccco1	36	8	53*	18	31	-18
Cc1c2ccccc2nc2ccccc12	-3	-6	5	-32	9	7
CN1CCN(C2=C(Cl)C(=O)c3ccccc3C2=O)CC1	65*	12	28	34	-10	-3
O=C(Nc1ccc2c(c1)OCCO2)C1c2ccccc2OCC(=O)N1CCc1c[nH]c2ccccc12 (configuration not stated)	·	-21	-3	·	4	·
CCOC(=O)C1=C(C)N(C[C@@H]2CC[C@@H](Cc3ccc(-c4ccccc4)cc3)O2)C(=O)NC1c1cccc2ccccc12 (some centres not stated)	15	3	-3	25	2	-1
Cc1ccc2nsnc2c1S(=O)(=O)N(Cc1cc2cccc(C)c2[nH]c1=O)CC1CCCO1 (configuration not stated)	84*	6	17	35	16	-20
COc1ccc(C(=O)Cn2c(=O)oc3ccc(C)cc32)cc1	-20	-27	1	8	-25	1
O=C(NCC1CCCO1)c1cccc2c1C(=O)c1ccc(N3CCC(Cc4ccccc4)CC3)cc1S2(=O)=O (configuration not stated)	63*	27	90*	-5	56*	10
COc1ccc(OCCC(=O)OCC(=O)Nc2cccc(Br)c2)cc1	-6	14	101*	-5	50	1
O=C(CCC1CCCC1)NCCS(=O)(=O)N1CCN(c2ccccc2)CC1	14	8	-14	0	-4	-14
Cc1ccc(CNC(=O)c2ccc([N+](=O)[O-])o2)cc1	2	9	24	-9	7	14
CCc1c(C)nc(Nc2nc(C)c3ccc(OC)cc3n2)[nH]c1=O	-87	-125	-17	-68	-64	16
SMILES	Peg3 promoter	HIF-2a block	TWEAK Fn14 block	CF NFkB block	TROY signal inh	KKLEB cytotox
CCc1nc(NCC2CCCN2CC)c2nnn(Cc3ccccc3F)c2n1 (configuration not stated)	5	10	69*	-8	-20	-3
CCOC(=O)C1=C(c2ccccc2)NC(N)=NC1c1ccc(OCc2ccc(C(=O)OC)cc2)cc1 (configuration not stated)	104*	-3	1	24	6	-34
CCc1cc2c(=O)c(-c3cscn3)coc2c(CN(C)C)c1O	13	11	-63	16	66*	-13
Cc1cccc(NC(=O)C(=O)NNC(=O)c2ccc(C(C)(C)C)cc2)c1	0	-16	-20	84*	-4	-62*
Cc1ccc(-c2nc3ccccc3s2)cc1S(=O)(=O)N1CCOCC1	-14	-87	11	-7	37	1
Cc1ccc(OCC(O)Cn2c(=N)n(CCN3CCCCC3)c3ccccc32)cc1 (configuration not stated)	78*	19	-89	26	5	-21
Cc1c(-c2ccccn2)c(=O)[nH]n1-c1ccc(F)cc1	-107	-79	51*	-20	30	12
COc1ccccc1N1CCN(C(=S)Nc2ccc3nc(N4CCOCC4)cc(C)c3c2)CC1	-8	-13	52*	20	37	-17
CCOC(=O)c1ccc(NC(=O)c2cccc(S(=O)(=O)N3c4ccccc4CC3C)c2)s1 (configuration not stated)	30	-2	54*	23	9	-4
O=C(Cc1ccccc1)Nc1ccc(NC(=O)c2ccco2)nc1	-239	-202	-13	-3	-91	3
CNC(=O)/C(C#N)=C\c1cc(C)n(-c2ccc(N3CCOCC3)cc2)c1C	-15	0	27	-12	7	0
Nn1c(SCC(=O)Nc2ccc(S(N)(=O)=O)cc2)nnc1-c1ccco1	9	-2	9	-16	57*	6
O=C(Nc1ccc(Cl)cc1)Nc1nnc(CSc2ccc(Cl)cc2)s1	17	-27	64*	39	-1	-28
CN(C)Cc1ccccc1C(O)(c1ccccc1)c1ccccc1	-12	9	-2	3	-4	-11
CC(C)(C)c1nc2ccccc2c2nnc(SCC(=O)NCc3ccco3)n12	19	15	9	1	-1	-3
COc1cc(/C=C/c2ccc3cccc(O)c3n2)cc(Br)c1OC	-175	-215	19	12	-33	8
CC(C)Cc1nnc(NC(=O)CC(=O)Nc2ccccc2C(=O)O)s1	28	9	51*	-6	-5	-1
CN(C)S(=O)(=O)c1cccc(NC(=O)COc2ccccc2C(=O)Nc2ccccc2)c1	47	-2	51*	-9	39	12
CCC(=O)Nc1cccc(-c2ccc(N3CCC(C)CC3)nn2)c1	-124	9	60*	8	22	-55*
COc1ccccc1/C=C/C1(C(=O)NC2CCCC2)CC(=O)N1c1ccc(C)cc1 (configuration not stated)	41	21	25	26	12	-18
Cn1cc(CNCc2ccc(OC(F)(F)F)cc2)c(-c2ccc3c(c2)OCCO3)n1	-88	5	29	3	20	-4
CC(C)=CCC/C(C)=C/CNC(=O)CC1C[C@H](C(=O)N(C(C)C)C(C)C)[C@@]2(C)c3[nH]c4ccccc4c3CCN2C1=O (some centres not stated)	89*	0	37	17	-6	-4
COc1ccc(C(=O)C[N+]2(C)CCOCC2)cc1	-7	-10	6	-6	-15	0
